A selection: hits, their analogues and other compounds. The true share with any hit is near 0.5%.
TRPV1 ag = agonists of human vanilloid receptor 1 (TRPV1); Q8NER1; TRPV1-expressing cells, Fluo-8 calcium influx, agonist mode; activation, % at 8.33 µM; actives 0.19% (n = 320,000); in the data active = activation above about 80%; inconclusive = between about 30% and that limit; also: 0% is about no effect
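TRPV1-expressing cells were cultured overnight at 35.5C and loaded with Fluo-8 calcium dye for 40 to 90 min at room temperature. After a 10 s baseline, compound was added and calcium influx was read kinetically for 3 min (ex 480/em 520 nm).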
TRPV1 PAM = human TRPV1 potentiation. TRPV1-expressing cells, Fluo-8 calcium influx, capsaicin EC20 potentiation. potentiation, % at 8.33 µM. actives 0.02% (n = 320,000); in the data active = potentiation above about 80%; inconclusive = between about 30% and that limit; also: 0% is about no effect
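TRPV1-expressing cells were cultured overnight at 35.5C and loaded with Fluo-8 calcium dye for 40 to 90 min at room temperature. After a 10 s baseline, compound was added and calcium influx was read kinetically for 3 min (ex 480/em 520 nm).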
TRPML1 ag = human mucolipin-1 channel agonism | Q9GZU1 | TRPML1-expressing cells, Ca2+ dye fluorescence, FDSS | activation, % (test concentration not listed) | actives 0.12% (n = 410,000); in the data active = activation above about 50%; inconclusive = mostly about 30% to 49%; also: 0% is about no effect
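Tet-induced TRPML1-DL cells, 1,500 per well, cultured overnight, were loaded with a no-wash Ca2+ dye for 45–90 min. Calcium fluorescence was recorded on the FDSS for 110 s after compound addition, before the EC80 agonist (4 uM 54-4) was added.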
TRPML1 blocker = human mucolipin-1 channel inhibition; actives 0.02% (n = 390,000); Q9GZU1; TRPML1-inducible cells, Ca2+ dye fluorescence, FDSS; active compounds read low; inhibition of EC80 agonist-evoked calcium signal; activity change, negative = inhibition, % (test concentration not listed); in the data active = activity change below about -50%; inconclusive = between about -30% and that limit;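 also: stimulus is agonist 54-4 at its EC80 concentration; % is scaled to controls: 0 for no effect and ±100 for the full control effect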
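TRPML1-DL cells, Tet-induced overnight (~16 h, 37 °C) at 1,500 cells/well, were loaded with Ca8 no-wash dye plus quencher for 45-90 min at room temperature. Compounds were pinned during FDSS kinetic reading; agonist 54-4 at EC80 (4 uM final) then added.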
RGS4 inh = inhibitors of human regulator of G protein signaling 4; actives 0.039% (n = 390,000); Potency, µM (titrated, usually from 114 µM), without a hit: top-dose activity change, negative = inhibition, hits mostly inhibitors; AID 504845; Transcreener GDP fluorescence polarization, RGS4-accelerated GTP hydrolysis; also: potency is read from the fitted curve at half-maximal effect; % is scaled to controls: 0 for no effect and ±100 for the full control effect; nearly all actives have a fitted effect of over 75% in size
Target sequence (P49798 whole entry, looked up): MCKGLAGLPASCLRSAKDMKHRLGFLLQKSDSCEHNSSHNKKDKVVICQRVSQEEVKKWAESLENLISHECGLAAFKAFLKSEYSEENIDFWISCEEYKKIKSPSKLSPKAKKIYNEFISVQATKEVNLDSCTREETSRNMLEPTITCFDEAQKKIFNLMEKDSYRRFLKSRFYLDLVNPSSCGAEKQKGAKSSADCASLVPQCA
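MLSMR compounds (23 nl, pin-transferred) preincubated 10 min at room temperature with a 500nM (2x) first reagent, then RGS4 at 900nM (2x) plus Transcreener GDP mix added; fluorescence polarization (620/688 nm) read before and after 90 min at 30 °C.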
AT treatment = candidate therapy for ataxia-telangiectasia; F2112 A-T fibroblasts, KAP-1 phosphorylation AlphaLISA; neocarzinostatin DNA damage 30 min before lysis; Potency, µM (series often up to 57.5 µM), inactives show at the highest dose activation, hits mostly activators; actives 0.19% (n = 320,000); AID 485349; also: potency is read from the fitted curve at half-maximal effect; % of control where 0% means no effect; nearly all actives have a fitted effect of over 45% in size
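ATM-like activity read as KAP-1 phosphorylation via AlphaLISA donor/acceptor antibody pairs after lysis and 6 hr at 25C. Cells were ATM-null patient fibroblasts (F2112, hTERT), dosed 60 min, then exposed to the DSB inducer NCS for 30 min.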
* marks the source's active call; other numbers are inactive results; ? = inconclusive; . = no result shown; ! = not active in a repeat; [ ] = remark or other dose. Unless noted, calls follow the shape of the dose curve; as a rule, active = well fitted curve in the direction sought with a large enough effect; inconclusive = small, poorly fitted or top-dose-only effect, or another doubt; inactive = no such curve, though single readings can be large; an effect the other way counts as inactive or inconclusive.

SMILES | TRPV1 ag | TRPV1 PAM | TRPML1 ag | TRPML1 blocker | RGS4 inh | AT treatment
CC(=O)c1cccc(N(CC(=O)NC2CCCC2)C(=O)CNC(=O)c2cccs2)c1 | -3 | 1 | -1 | 1 | 6% | 7%
O=C(CCSCc1ccc(Cl)cc1)NCc1cccnc1 | 81* | -3 | 0 | 3 | -7% | -3%
CCCCCCc1cc2cc(C(=O)OCC)c(=O)oc2cc1O | 0 | -6 | 1 | 6 | 34% | 1%
Nc1cc(-c2ccc(Cl)cc2)nn1S(=O)(=O)c1ccccc1 | -1 | -6 | 3 | 53 | 28% | 11%
C[C@](N)(Cc1ccc(O)c(O)c1)C(=O)O | 0 | -6 | 0 | -10 | 27µM*! | -14%
O=C(Nc1ccc(S(=O)(=O)NCc2ccco2)cc1)c1ccncc1 | 1 | 2 | 0 | 9 | -15%[11.4 µM] | -6%
Clc1ccc(N2N=C(c3cccs3)CC2c2ccco2)cc1 (stereo unspecified) | -1 | 6 | 0 | 0 | -8% | 22µM*
CCN(CC)c1ccc2cc(C(C)=O)c(=O)oc2c1 | ? | -30 | 72* | 0 | -45% | ?
CC(C)/C=C1\CC/C(=C\c2ccc(N(C)C)cc2)C1=O | ? | 3 | 64* | -24 | -7% | 0%
Cc1cccc(-n2nc(C)c(C(=O)N3CCN(c4ccccc4)CC3)c2-n2cccc2)c1 | . | . | 71* | -19 | 11% | .
Cc1nc(Nc2ccc3c(c2)OCCO3)c2oc3ccccc3c2n1 | 82* | -3 | -1 | 7 | 11% | 4%
CCN(CC)c1ccc2cc(C(N)=O)c(=N)oc2c1 | ? | -11 | 56* | -7 | -21% | 28%
N#Cc1cc(-c2ccccc2)nc(N2CCNCC2)n1 | 2 | -1 | 0 | 5 | -6% | 32µM*
CC(C)(C)c1ccc(C(=O)NC(=S)NNC(=O)c2cccs2)cc1 | ? | -20 | 74* | -16 | -35% | 0%
CC(C)OCCCNC(=O)c1cc2c(s1)CS(=O)(=O)C2 | 15 | -24 | 0 | -6 | -7% | 3%
Cc1ccc(/C=C/C(=O)NCc2ccncc2)cc1 | ? | -4 | 0 | -6 | 2% | -8%
CCn1nc(NC(=O)c2ccccc2)c2cc3cccc(C)c3nc21 | . | . | 2 | ? | -17% | 22µM*
COc1ccc(C2/C=C\CN(C(=O)C3CCCC3)CC(=O)N2Cc2ccc(F)cc2)cc1 (stereo unspecified) | -6 | ? | 1 | -4 | -11% | 14µM*
CCc1ccc(NC(=O)C2CCN(c3c(N4CCCC4)c(=O)c3=O)CC2)cc1 | 0 | -8 | 0 | -1 | -5%[11.4 µM] | -2%
COc1ccccc1-c1c(C)oc2c(CN3CCOCC3)c(O)ccc2c1=O | -1 | -12 | 2 | 12 | 30% | -3%
CCc1ccc(NC(=O)c2ccc(S(=O)(=O)NCc3cccnc3)cc2)cc1 | 87* | -31 | 1 | -4 | 11% | 0%
COc1cc(/C=C2/SC(=S)N(Cc3ccccc3)C2=O)ccc1OS(C)(=O)=O | 0 | -7 | . | . | 42% | -8%
CCC(C)c1ccc(NC(=O)c2ccco2)cc1 (stereo unspecified) | 82* | 6 | . | . | -6% | -7%
CCN1CCN(C(=O)c2cnn(-c3cccc(Cl)c3)c2C2CCN(C(=O)OC(C)(C)C)CC2)CC1 | . | . | 1 | 4 | -10% | .
O=C(C1=C(O)C(=O)N(c2nccs2)C1c1ccccc1)c1cc2ccccc2o1 (stereo unspecified) | ? | 4 | 92* | -2 | -16% | -2%
CCNc1nc(Oc2ccc(OC)cc2)cc(C(F)(F)F)n1 | -1 | -19 | 1 | 8 | -5% | 1%
Cc1cccc(Cn2nnc3ccccc32)c1O | 16 | 17 | -1 | -6 | 4% | 20%
